Screens from PubChem.
Compounds with a hit are over-represented: about 1.3% of the library has one in this group of screens.
Vaccinia Venus – vaccinia inhibition (Venus reporter) | Vaccinia virus Venus reporter expression, fluorescence | Potency, µM (highest dose often 36.5 µM), without a hit: at the highest dose activity change, negative = inhibition, hits mostly inhibitors | 0.46% of 330,000 active; calls by dose curve; tested in A549 cells; note: % is set by controls: 0 for no effect and ±100 for the full control effect; nearly all actives have a fitted effect of over 30% in size
AmpC detergent – inhibitors of E. coli AmpC beta-lactamase with detergent | AmpC hydrolysis of nitrocefin, absorbance 480 nm, 0.01% Triton | Potency, µM (top dose mostly 114 µM), without a hit: at the highest dose activity change, negative = inhibition, actives largely listed as inhibitors | P00811 | 0.041% of 370,000 active | AID 485294;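 note: 0% = no-compound wells and -100% = no-enzyme wells; nearly all actives have a fitted effect of over 25% in size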
Target sequence (P00811 whole entry, looked up): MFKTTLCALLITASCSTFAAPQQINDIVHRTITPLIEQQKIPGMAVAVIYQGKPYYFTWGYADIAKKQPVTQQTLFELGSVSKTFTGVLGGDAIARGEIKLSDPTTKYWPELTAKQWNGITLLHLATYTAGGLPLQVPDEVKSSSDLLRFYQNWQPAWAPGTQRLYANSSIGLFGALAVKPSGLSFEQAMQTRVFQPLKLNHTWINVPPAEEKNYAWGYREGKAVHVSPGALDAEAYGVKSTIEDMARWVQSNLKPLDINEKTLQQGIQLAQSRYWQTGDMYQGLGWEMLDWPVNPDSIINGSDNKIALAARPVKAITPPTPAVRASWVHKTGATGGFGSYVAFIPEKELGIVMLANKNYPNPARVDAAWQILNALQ
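20 mM phosphate pH 7.0 + 0.01% (detergent screen) or 0.0001% Triton X-100; 5.3 nM AmpC reagent; cpd preinc 15 min RT; nitrocefin (800 uM stock) to start; A480 q20 s × 4 min; Activity was normalised to no-enzyme and no-compound control wells.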
VACV mCherry inh – inhibitors of vaccinia virus infection (mCherry reporter signal); Vaccinia virus mCherry reporter infection, fluorescence; Potency, µM (titrated, usually from 36.5 µM), for inactives: at the top dose activity change, negative = inhibition, hits mostly inhibitors; 0.63% of 310,000 active; calls by dose curve; tested in A549 cells; note: % is set by controls: 0 for no effect and ±100 for the full control effect; nearly all actives have a fitted effect of over 35% in size
AmpC inh no detg – blocks E. coli AmpC beta-lactamase in detergent-free assay. P00811. AmpC nitrocefin hydrolysis, absorbance 480 nm, 0.0001% Triton. Potency, µM (series often up to 57.1 µM), for the others: top-dose activity change, negative = inhibition, actives largely listed as inhibitors. 0.52% of 330,000 active. AID 485341;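 note: plate controls were no compound for no effect and no enzyme for full effect; nearly all actives have a fitted effect of over 20% in size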
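20 mM phosphate pH 7.0 + 0.01% (detergent screen) or 0.0001% Triton X-100; 5.3 nM AmpC reagent; cpd preinc 15 min RT; nitrocefin (800 uM stock) to start; A480 q20 s × 4 min; Activity was normalised to no-enzyme and no-compound control wells.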
AMA1 RON2 block – inhibitors of Plasmodium falciparum AMA1-RON2 interaction; AlphaScreen AMA1-biotinylated RON2 peptide binding; Potency, µM (top dose mostly 58.2 µM), inactives show at the highest dose activity change, negative = inhibition, actives largely listed as inhibitors; 0.2% of 360,000 active; AID 720542;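 note: 0% = vehicle wells and -100% = peptide control; nearly all actives have a fitted effect of over 45% in size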
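AMA1 (3D7) with his tag at 25 nM final met compounds first, then biotinylated RON2 peptide at 25 nM; detection used donor plus acceptor beads, 10 µg/mL apiece, read by AlphaScreen after 30 min at room temperature.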
SARS PLpro yeast – inhibitors of SARS-CoV papain-like protease in yeast | S. cerevisiae expressing SARS-CoV PLpro, growth rescue | Potency, µM (titrated, usually from 32.9 µM), inactives show top-dose activity, positive = growth rescue, usual class: activators | 0.19% of 330,000 active | AID 485353; calls by dose curve; note: 0% is about no effect; nearly all actives have a fitted effect of over 55% in size
* marks the source's active call; other numbers are inactive results; i = inactive; ? = inconclusive; / = no result given; [ ] = dose if it differs, or a comment. Unless noted, calls come from the whole dose curve; as a rule, active = well fitted curve in the direction sought with a large enough effect; inconclusive = small, poorly fitted or top-dose-only effect, or another doubt; inactive = no such curve, though single readings can be large; an effect the other way counts as inactive or inconclusive. Potency is the fitted concentration of half-maximal effect.

SMILES	Vaccinia Venus	AmpC detergent	VACV mCherry inh	AmpC inh no detg	AMA1 RON2 block	SARS PLpro yeast
N#Cc1c(-c2ccccc2)nc(-c2ccccc2)[nH]c1=O	-8%	2%	-8%	-4%	0%	9%
COc1ccc2sc(-c3ccc(SC)cc3)c(-c3ccc(O)cc3)c2c1	11µM*	/	?	-31%	6%	3%
COc1ccc(C(=O)NCC(=O)NC2=NCCS2)cc1	11%	?	-14%	35µM*	-6%	13%
Cc1onc(-c2ccccc2)c1C(=O)NCCN1Cc2ccccc2OC(c2ccsc2)C1 (stereo not given)	-9%	/	-1%	/	/	/
N#Cc1ccc(-c2ccco2)nc1SCC(=O)c1ccc(Cl)cc1	-9%	0%	-19%	10µM*	6%	2%
O=C(c1ccc(N2CCC(NCCCn3ncc4ccccc43)CC2)cc1)N1CCc2ccccc2C1	-18%	/	-25%	/	/	/
Cc1ccnc(NC(c2ccccc2)c2ccc3cccnc3c2O)c1 (stereo not given)	?	/	?	/	-78%	/
COc1ccccc1-c1ccnc(-n2ncc(C(=O)N3CCN(C(C)C)CC3)c2-c2ccco2)n1	12%	/	-10%	/	/	/
COc1ccccc1CN1CCOc2ccc(C(C)(O)COc3ccccc3)cc2C1 (stereo not given)	-10%	/	-15%	/	/	/
CCCCCCC[n+]1ccc(/C=C/c2c(C)[nH]c3ccccc23)cc1	256%	/	28µM*	/	/	/
Cc1ccccc1NS(=O)(=O)c1cc(C(=O)NCCC2=CCCCC2)ccc1C	-25%	?	?	10µM*	6%	0%
Cc1cc(C(C)(C)C)oc1C(=O)N(CC(=O)NC1CCCC1)Cc1ccccc1Cl	?	6%	-21%	5.6µM*	-6%	-16%
COc1cccc(C2CC(c3ccccc3C)n3nc(N)nc3N2)c1 (stereo not given)	-5%	?	18%	2.8µM*	-4%	8%
O=C(NNC(=O)c1cc(F)c(F)cc1Cl)c1ccc(NS(=O)(=O)c2cccs2)cc1	/	3%	/	-26%	73%	-3%
O=C(CN1C(=O)C(=O)N(C2CCCC2)C1=O)Nc1ccc(Cl)cc1C(F)(F)F	-10%	7%	-19%	-11%	-11%	-5%
CCS(=O)(=O)c1ncc(Cl)c(C(=O)Nc2ccc(S(=O)(=O)N3CCC(C)CC3)cc2)n1	18µM*	?	?	0%	-14%	-26%
CCCn1c(N)c(C(=O)CSc2nnc(N)s2)c(=O)[nH]c1=O	/	-8%	/	-18%	0%	1%
O=C1C(=O)c2ccc(-c3ccccc3)cc2-c2ccccc21	/	-7%	/	-24%	4%	-78%
CCOC(=O)/C(=N\Nc1ncnc2ccccc12)c1ccc(OC)cc1	21%	-10%	5%	40%	23%	-6%
COc1ccc([N+](=O)[O-])cc1NCc1cccc([N+](=O)[O-])c1	10µM*	-8%	?	-31%	-12%	-2%
Oc1ccc2ccccc2c1N=Nc1ccccn1	-20%	-5%	/	28%	10µM*	-22%
C/C(=N/NC(=O)c1cc2ccccc2cc1O)c1ccco1	/	-1%	/	25µM*	125%	2%
O=C(NC(c1ccc(F)cc1)c1ccc2ccccc2n1)C1CCN(Cc2ccc(Oc3ccccc3)cc2)CC1 (stereo not given)	?	/	-11%	/	-4%	/
COC(=O)c1cnn(-c2nc(OC)cc(OC)n2)c1C	3%	-6%	-4%	-1%	-17%	19%
CN(Cc1ccccc1)C(=O)c1ccc(NC(=O)Cc2ccc(NC(=O)C3CCCN(C(=O)CCc4ccccc4)C3)cc2)cc1 (stereo not given)	?	/	10µM*	/	2%	/
NC(=S)N=Nc1c(O)[nH]c2c(Cl)cc(Cl)cc12	?	/	?	/	49%	/
Cc1cccc(NCc2ccc(O)c3ncccc23)c1	-20%	5%	?	-15%	21%	-1%
O=C(O)C1Nc2c(Cl)cc(Cl)cc2C2C=CCC12 (stereo not given)	28%	?	-5%	13µM*	14µM*	7%
